Bioassay records (PubChem)
LGR2 antag: inhibitors of bursicon-induced LGR2 CRE-luciferase signal, primary screen, cell-based, HEK293, CRE-luciferase reporter, bursicon stimulation; Drosophila bursicon receptor LGR2 (rickets); bursicon-stimulated, 4 h; inhibition, % at 9.99 µM; hit rate 0.35% among 380,000; AID 720647, 2013;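 active = drop in luminescence signal, shown as inhibition above about 50% in the replicate tests, limit read from the data, passing the limit was not always enough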;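 note: agonist challenge used bursicon conditioned medium at about half maximal strength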
TWEAK Fn14 block: inhibitors of TWEAK-Fn14 signaling, primary screen, luciferase reporter cells, uHTS. inhibition, % at 10 µM. hit rate 2% among 360,000. TWEAK-stimulated Fn14 reporter cells, luciferase luminescence, 8 h; in the data active = inhibition above about 50%
PAX8 reporter: inhibitors of PAX8-driven TPO luciferase reporter, primary screen, RMG-I cells, single concentration | AID 652154, 2013 | inhibition, % at 12.6 µM | SteadyGlo, 24 h | hit rate 1.2% among 360,000;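 active = mean replicate inhibition at least 60% with every replicate also reaching 60%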;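 note: luciferase light reporting Pax8 driven TPO promoter activity; plate controls were median of neutral control wells for no effect and mitoxantrone controls for full effect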
LMP1 NFkB inh: EBV LMP1-driven NF-kappaB luciferase reporter inhibitors, primary screen, cell-based, luminescence, single point; hit rate 0.69% among 350,000; LMP1-induced NF-kappaB luciferase reporter cells; inhibition, % at 12.5 µM; in the data active = inhibition above about 41%;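 note: 0% = neutral control wells and 100% = reference inhibitor control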
TROY signal inh: inhibitors of TROY-driven NF-kB signaling, primary screen, Q293 LMP1-TROYcd cells, NF-kB luciferase, uHTS; Q293 LMP1-TROYcd NF-kB luciferase reporter, 4 h; inhibition, % at 10 µM; hit rate 0.98% among 360,000;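 active = compounds whose plate-normalised and pattern-corrected inhibition of the luciferase reporter signal at the single screening dose is 50% or more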
EWS-Fli inh: EWS/Fli-driven NR0B1 reporter inhibitors, primary screen, A673 cells, NR0B1 luciferase, luminescence, MLPCN library; viability-normalised; inhibition, % at 12.6 µM; hit rate 0.67% among 350,000; AID 651661, 2012;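 active = mean inhibition of at least 50% after viability correction, with every replicate also passing that limit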;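 note: firefly luciferase signal divided by Alamar Blue viability fluorescence both relative to DMSO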
The depositor's hits bear a star; u = inconclusive; x = not tested or not shown. The list is not random: actives were taken first. Their share in the collection is about 3.1%.

SMILES	LGR2 antag	TWEAK Fn14 block	PAX8 reporter	LMP1 NFkB inh	TROY signal inh	EWS-Fli inh
COc1ccc(S(=O)(=O)Cc2ccc(C(=O)NCc3ccccc3)o2)cc1	4.1	5.6	4.3	-5.9	5.5	1.7
Cc1ccccc1-c1ccc2c(c1)O[C@@H](CN(C)C(=O)Nc1ccc(F)cc1)[C@@H](C)CN([C@H](C)CO)S2(=O)=O	11.5	x	1.0	x	x	-12.3
C[C@@H]1CN([C@H](C)CO)C(=O)c2cc(C#Cc3cccnc3)cnc2O[C@H]1CN(C)Cc1ccc(F)cc1	9.0	x	-2.2	x	x	4.3
Cc1ccccc1Cn1cnc2ccccc2c1=O	5.8	7.2	160.1*	-5.7	-9.3	-5.6
Cc1ccccc1NC1=NC(=S)N(c2ccccc2)C12CCOC(C)(C)C2 (stereo not drawn)	x	2.2	x	-11.5	-21.5	x
COc1cc(C(=O)NCCC(=O)NC2CCCc3ccccc32)cc(OC)c1OC (stereo not drawn)	10.0	-8.4	-5.4	-8.8	-4.5	x
CCOC(=O)Cc1csc(N/N=C\c2ccc(N(C)C)cc2)n1	2.4	72.8*	-25.8	81.4*	44.9	22.7
CO[C@H]1CN(C)C(=O)c2cc(NC(=O)Nc3cccc(F)c3)ccc2OC[C@H](C)N(C)C[C@H]1C	1.9	x	x	x	x	-3.4
Cc1ccc2c(c1)N(CCCC(=O)NCCCN1CCCCC1)C(=O)CO2	-1.1	63.7*	15.4	1.5	-7.4	5.1
O=C(/C=C/c1ccccc1)CC(O)(c1ccccc1)C(F)(F)F (stereo not drawn)	x	88.5*	x	-5.8	63.5*	x
C[C@@H]1CCCCO[C@@H](CN(C)C(=O)Cc2ccccc2)[C@H](C)CN([C@H](C)CO)C(=O)c2cc(NC(=O)Nc3ccc(F)cc3)ccc2O1	7.4	x	39.9	x	x	15.5
O=C(CC1CC1)Nc1ccc2c(c1)[C@H]1C[C@@H](CC(=O)NC3CCCC3)O[C@H](CO)[C@H]1O2	7.3	x	6.2	x	x	-2.1
Cc1noc(C)c1S(=O)(=O)N(C)C[C@@H]1OCCCC[C@@H](C)Oc2ccc(NS(=O)(=O)c3cccs3)cc2C(=O)N([C@@H](C)CO)C[C@@H]1C	7.8	x	28.0	x	x	7.3
C[C@H](CO)N1C[C@H](C)[C@@H](CN(C)C)Oc2c(NC(=O)Cc3ccccc3)cccc2C1=O	-16.9	-26.8	-3.1	44.3*	-2.5	3.6
CCC(C)n1ncn(-c2ccc(N3CCN(c4ccc(OCC5COC(Cn6cncn6)(c6ccc(Cl)cc6Cl)O5)cc4)CC3)cc2)c1=O (stereo not drawn)	-2.3	-19.1	2.8	91.1*	10.9	24.6
COc1cccc(/C=C2/Sc3ccc(C(=O)NCCN4CCCCCC4)cc3NC2=O)c1	-2.5	-18.3	97.5*	-18.9	2.3	x
C[C@H](CO)N1C[C@H](C)[C@H](CN(C)Cc2ccc(Oc3ccccc3)cc2)Oc2ccc(NC(=O)Nc3ccc(C(F)(F)F)cc3)cc2C1=O	3.3	x	x	x	x	56.0*
CCC(=O)N(C)C[C@@H]1Oc2ncc(C#Cc3ccncc3)cc2C(=O)N([C@@H](C)CO)C[C@@H]1C	-13.3	x	x	x	x	-2.8
Cc1ccc(NC(=O)c2noc3c2CCC3)cc1C	10.3	56.2*	-79.3	8.1	15.1	5.0
CC1=C(C)C(=O)C(CCCCC#CCCCC#CCO)=C(C)C1=O	x	23.6	x	43.3*	10.1	x
NS(=O)(=O)c1ccc(-c2ccc(/C=N/Nc3ccc(C(=O)O)cc3)o2)cc1	-14.7	50.1*	16.7	-1.6	16.2	13.0
O=C1CSc2ccc(C(=O)Nc3cccc(S(=O)(=O)Nc4ccc(Br)cc4)c3)cc2N1	10.3	97.8*	7.4	14.9	82.4*	13.4
COCc1cc(C)nc(SCC(=O)Nc2ccccc2C)c1C#N	x	13.6	3.4	0.6	-6.2	x
C[C@H]1CN([C@@H](C)CO)C(=O)c2cc(NS(=O)(=O)c3cccs3)ccc2O[C@H]1CN(C)Cc1ccc(C(=O)Nc2ccccc2N)cc1	1.2	x	20.6	x	x	-10.1
Cc1ccc(-c2cc(C(=O)N/N=C/c3ccccc3O)n[nH]2)o1	-42.2	12.8	-22.8	13.4	0.4	x
SMILES	LGR2 antag	TWEAK Fn14 block	PAX8 reporter	LMP1 NFkB inh	TROY signal inh	EWS-Fli inh
CCCCOc1ccc(Br)cc1/C(C)=N/NC1=NCCN1	x	50.6*	x	28.4	31.1	x
C[C@@H]1CCCCO[C@H](CN(C)C(=O)CCCN(C)C)[C@@H](C)CN([C@H](C)CO)C(=O)c2cc(NC(=O)Nc3ccc(C(F)(F)F)cc3)ccc2O1	-1.6	x	-15.7	x	x	-7.0
C#Cc1cccc(Nc2nc(NC(C)C)nc3ccsc23)c1	-9.0	52.8*	8.0	x	31.8	20.7
CN(C)CCNC=C(C(=O)Nc1ccc(Cl)cc1Cl)C(=O)Nc1ccc(Cl)cc1Cl	x	16.1	x	-51.6	54.5*	x
Fc1ccc(-n2nnc(-c3cccnc3)n2)cc1	-13.5	-39.3	-174.0	-20.4	-45.7	-114.0
COc1ccccc1-c1cnc2c(c1)C(=O)N([C@H](C)CO)C[C@H](C)[C@@H](CN(C)C(=O)c1ccncc1)O2	-12.6	x	x	x	x	0.5
CCCCCCCCCCCCCCCC[N+](C)(C)CC	36.1	41.1	107.4*	2.2	32.5	53.0*
COc1ccc(NC(=O)Nc2ccc3c(c2)C(=O)N([C@@H](C)CO)C[C@H](C)[C@@H](CN(C)C(=O)Nc2ccc(F)cc2)OCCCC[C@H](C)O3)cc1	12.8	x	12.8	x	x	4.5
COc1cc2c(cc1OC)C(c1ccc(-c3ccccc3Cl)o1)=NCC2	u	38.3	x	50.7*	11.6	36.1
COc1ccc(/C=C/CN2CCN(Cc3ccccc3)C(CCO)C2)cc1 (stereo not drawn)	12.0	7.9	-16.2	51.2*	9.8	-0.2
CN1C(=O)c2cc(NC(=O)c3cccs3)ccc2OC[C@H]2O[C@@H](CC(=O)NCCN3CCCCC3)CC[C@H]21	-1.9	x	17.0	x	x	5.9
O=C(/C=C/c1ccc([N+](=O)[O-])cc1)c1ccccc(=O)c1O	46.5	71.9*	6.6	19.0	-28.9	60.6*
COc1cccc(O)c1CN1CCC(C(=O)Nc2ccc(Oc3cccnc3)cc2)CC1	15.7	10.4	20.8	0.8	8.7	27.3
Cn1c(/C(C#N)=C/c2ccc(-c3ccc(S(N)(=O)=O)cc3)o2)nc2ccccc21	44.2	47.9	75.5*	-32.6	19.5	x
CN(Cc1ccccc1)C(=O)CN1C(=O)c2ccccc2S1(=O)=O	-27.9	-5.9	-58.7	-10.2	-21.9	-6.4
CCCCCC[N+](C)(C)CCSSCC[N+](C)(C)CCCCCC	2.7	1.2	14.5	-4.9	0.6	7.5
C[C@H]1CCCCO[C@@H](CN(C)Cc2ccc(C(F)(F)F)cc2)[C@@H](C)CN([C@@H](C)CO)C(=O)c2cc(NS(=O)(=O)c3cccs3)ccc2O1	2.4	x	96.4*	x	x	18.1
Cc1ccc(S(=O)(=O)NCCSc2nnnn2-c2ccc(C(N)=O)cc2)cc1	14.7	-2.6	1.0	-7.4	2.5	6.8
Cc1ccc2nc(-c3ccc(N)cc3)sc2c1	82.0*	26.4	13.4	24.4	-4.3	68.5*
CCCCn1c(N)c(-c2nc3ccccc3s2)c2c([N+](=O)[O-])nn(CC)c(=O)c21	x	-27.2	x	-1.5	8.2	x
CCCNC(=O)C[C@H]1CC[C@H]2[C@@H](COc3ccc(NC(=O)c4ccc(OC)cc4)cc3C(=O)N2C)O1	7.1	x	-10.8	x	x	0.2
C[C@@H]1CN([C@@H](C)CO)C(=O)Cc2cc(NC(=O)Nc3ccc(C(F)(F)F)cc3)ccc2O[C@H]1CN(C)CC1CCCCC1	4.2	x	-34.4	x	x	59.1*
